Assays:
Test in all cases: DAPPL (digital affinity profiling via proximity ligation, sequencing); 10 mM Tris-HCl pH 7.5, 50 mM NaCl, 1 mM DTT, 4% glycerol, room temperature, 30 min; GST-TFs on glutathione beads, 16-mer random dsDNA library, 0.1% formaldehyde crosslink after washing; high values mean tight binding
Details in all cases: protein: recombinant; tags: N-terminal GST; dsDNA, one strand shown
ERF = target: T1, ERF (Homo sapiens, UniProt P50548 1-548)
T1 sequence: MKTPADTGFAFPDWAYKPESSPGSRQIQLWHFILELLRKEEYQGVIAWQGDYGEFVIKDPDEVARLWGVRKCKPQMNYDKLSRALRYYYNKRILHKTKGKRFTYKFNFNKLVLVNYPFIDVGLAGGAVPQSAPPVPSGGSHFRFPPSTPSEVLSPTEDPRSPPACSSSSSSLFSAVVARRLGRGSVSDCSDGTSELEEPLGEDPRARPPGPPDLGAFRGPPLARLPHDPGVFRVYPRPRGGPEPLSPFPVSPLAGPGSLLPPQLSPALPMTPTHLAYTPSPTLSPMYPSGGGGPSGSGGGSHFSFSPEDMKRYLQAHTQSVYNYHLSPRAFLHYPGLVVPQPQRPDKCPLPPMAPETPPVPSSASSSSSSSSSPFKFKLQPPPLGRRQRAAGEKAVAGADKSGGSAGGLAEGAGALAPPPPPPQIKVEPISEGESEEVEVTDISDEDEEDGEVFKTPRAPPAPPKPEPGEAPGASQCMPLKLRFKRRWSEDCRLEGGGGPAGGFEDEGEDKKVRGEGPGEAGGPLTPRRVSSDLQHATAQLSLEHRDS
Summary of the method: (§1)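 Binding signal is defined as a hexamer's read frequency for one factor over its frequency for the tag-only sample. To obtain reads, GST-fused human transcription factors were expressed in yeast, captured on glutathione beads, barcoded with DNA and pooled with that sample. Pools met 200 nmole of a 16-mer random double-stranded DNA library in Tris/NaCl/DTT/glycerol buffer for 30 min at room temperature before washing, 0.1% formaldehyde crosslinking, proximity ligation (BsaI/T4 ligase, 1 h, 37 °C), PCR and Illumina NextSeq500 sequencing.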

ETV3L = target: T2, ETV3L (Homo sapiens, UniProt Q6ZN32 1-361)
T2 sequence: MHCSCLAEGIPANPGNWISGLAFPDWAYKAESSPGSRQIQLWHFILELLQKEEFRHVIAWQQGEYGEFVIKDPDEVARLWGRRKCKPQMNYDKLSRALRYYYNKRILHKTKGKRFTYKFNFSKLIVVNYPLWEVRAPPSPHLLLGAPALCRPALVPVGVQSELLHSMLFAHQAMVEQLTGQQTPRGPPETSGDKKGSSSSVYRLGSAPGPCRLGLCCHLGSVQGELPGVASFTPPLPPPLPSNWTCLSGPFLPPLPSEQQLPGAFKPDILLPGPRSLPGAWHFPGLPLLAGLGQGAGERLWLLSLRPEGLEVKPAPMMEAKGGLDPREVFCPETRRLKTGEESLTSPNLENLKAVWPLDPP
Summary of the method: as §1

ETS2 = target: T3, ETS2 (Homo sapiens, UniProt P15036 1-469)
T3 sequence: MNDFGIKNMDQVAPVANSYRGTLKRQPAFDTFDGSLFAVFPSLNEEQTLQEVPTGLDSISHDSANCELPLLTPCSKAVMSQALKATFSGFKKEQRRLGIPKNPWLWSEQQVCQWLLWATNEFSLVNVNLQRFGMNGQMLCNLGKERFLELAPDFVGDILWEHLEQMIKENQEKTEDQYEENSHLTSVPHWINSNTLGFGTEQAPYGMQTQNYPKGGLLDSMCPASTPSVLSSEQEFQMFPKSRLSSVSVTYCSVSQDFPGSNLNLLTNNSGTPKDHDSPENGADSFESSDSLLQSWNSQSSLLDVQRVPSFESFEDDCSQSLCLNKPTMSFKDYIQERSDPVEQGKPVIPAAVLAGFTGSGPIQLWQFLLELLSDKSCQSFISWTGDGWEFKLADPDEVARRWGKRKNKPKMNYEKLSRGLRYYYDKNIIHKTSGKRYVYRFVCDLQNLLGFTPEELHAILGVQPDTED
Summary of the method: as §1

SPDEF = target: T4, SPDEF (Homo sapiens, UniProt O95238 1-335)
T4 sequence: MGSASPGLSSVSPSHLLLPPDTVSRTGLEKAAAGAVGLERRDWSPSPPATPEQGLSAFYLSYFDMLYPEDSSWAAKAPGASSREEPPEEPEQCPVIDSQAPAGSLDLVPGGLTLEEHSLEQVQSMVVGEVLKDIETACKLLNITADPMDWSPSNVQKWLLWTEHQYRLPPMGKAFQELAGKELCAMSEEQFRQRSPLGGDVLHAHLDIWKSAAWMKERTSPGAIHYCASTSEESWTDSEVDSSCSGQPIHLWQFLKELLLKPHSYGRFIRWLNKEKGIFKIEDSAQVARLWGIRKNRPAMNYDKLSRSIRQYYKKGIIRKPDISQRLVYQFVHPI
Summary of the method: as §1

ETV7 = target: T5, ETV7 (Homo sapiens, UniProt Q9Y603 1-341)
T5 sequence: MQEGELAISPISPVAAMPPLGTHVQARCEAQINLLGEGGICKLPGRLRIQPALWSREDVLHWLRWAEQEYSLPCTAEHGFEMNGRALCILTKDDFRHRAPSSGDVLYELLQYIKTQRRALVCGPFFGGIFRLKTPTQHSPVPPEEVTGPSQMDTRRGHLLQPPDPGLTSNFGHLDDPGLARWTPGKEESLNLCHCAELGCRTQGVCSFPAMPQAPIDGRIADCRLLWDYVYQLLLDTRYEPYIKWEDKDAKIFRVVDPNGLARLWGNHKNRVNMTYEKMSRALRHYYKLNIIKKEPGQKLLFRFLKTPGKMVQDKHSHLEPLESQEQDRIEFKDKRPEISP
Summary of the method: as §1

ELF5 = target: T6, ELF5 (Homo sapiens, UniProt Q9UKW6-2 1-255)
T6 sequence: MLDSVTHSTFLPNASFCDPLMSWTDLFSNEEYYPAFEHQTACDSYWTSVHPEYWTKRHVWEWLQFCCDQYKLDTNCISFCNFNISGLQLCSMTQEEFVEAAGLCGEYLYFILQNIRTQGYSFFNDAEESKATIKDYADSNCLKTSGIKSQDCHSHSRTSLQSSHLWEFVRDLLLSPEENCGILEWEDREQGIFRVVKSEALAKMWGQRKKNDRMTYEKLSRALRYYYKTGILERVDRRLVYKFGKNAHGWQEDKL
Summary of the method: as §1

ETV3 = target: T7, ETV3 (Homo sapiens, UniProt P41162-2 1-143)
T7 sequence: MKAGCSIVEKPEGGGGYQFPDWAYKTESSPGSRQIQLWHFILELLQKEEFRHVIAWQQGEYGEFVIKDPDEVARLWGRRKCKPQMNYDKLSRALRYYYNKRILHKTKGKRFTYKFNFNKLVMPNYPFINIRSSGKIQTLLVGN
Summary of the method: as §1

ETV6 = ETV6 (Homo sapiens, UniProt P41212 1-452)
Chain of ETV6 (P41212 whole entry): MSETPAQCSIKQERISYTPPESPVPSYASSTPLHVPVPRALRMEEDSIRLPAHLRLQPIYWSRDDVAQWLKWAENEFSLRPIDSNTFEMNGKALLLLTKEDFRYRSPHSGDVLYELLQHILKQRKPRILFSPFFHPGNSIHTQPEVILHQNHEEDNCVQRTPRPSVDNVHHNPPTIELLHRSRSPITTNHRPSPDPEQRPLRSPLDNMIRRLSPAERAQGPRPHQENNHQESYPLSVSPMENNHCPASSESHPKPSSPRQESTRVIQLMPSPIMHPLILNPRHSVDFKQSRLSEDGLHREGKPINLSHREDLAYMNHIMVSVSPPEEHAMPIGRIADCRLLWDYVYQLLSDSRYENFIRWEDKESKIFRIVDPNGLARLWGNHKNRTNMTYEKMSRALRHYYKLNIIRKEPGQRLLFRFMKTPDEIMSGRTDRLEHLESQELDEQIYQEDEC
Summary of the method: as §1

Row | Sequence | binding signal (ERF) | binding signal (ETV3L) | binding signal (ETS2) | binding signal (SPDEF) | binding signal (ETV7) | binding signal (ELF5) | binding signal (ETV3) | binding signal (ETV6)
1 | TTCCGT | 1.61 fold enrichment (6-mer frequency, TF over GST control) | 1.85 fold enrichment (6-mer frequency, TF over GST control) | 1.94 fold enrichment (6-mer frequency, TF over GST control) | 1.91 fold enrichment (6-mer frequency, TF over GST control) | 1.6 fold enrichment (6-mer frequency, TF over GST control) | 2.76 fold enrichment (6-mer frequency, TF over GST control) | 2.16 fold enrichment (6-mer frequency, TF over GST control) | 2.02 fold enrichment (6-mer frequency, TF over GST control)
2 | TAATGG | 1.17 fold enrichment (6-mer frequency, TF over GST control) | 1.23 fold enrichment (6-mer frequency, TF over GST control) | 1.28 fold enrichment (6-mer frequency, TF over GST control) | 1.22 fold enrichment (6-mer frequency, TF over GST control) | 1.2 fold enrichment (6-mer frequency, TF over GST control) | 1.32 fold enrichment (6-mer frequency, TF over GST control) | 1.28 fold enrichment (6-mer frequency, TF over GST control) | 1.31 fold enrichment (6-mer frequency, TF over GST control)
3 | ATGGTC | 1.45 fold enrichment (6-mer frequency, TF over GST control) | 1.49 fold enrichment (6-mer frequency, TF over GST control) | 1.49 fold enrichment (6-mer frequency, TF over GST control) | 1.35 fold enrichment (6-mer frequency, TF over GST control) | 1.29 fold enrichment (6-mer frequency, TF over GST control) | 1.46 fold enrichment (6-mer frequency, TF over GST control) | 1.55 fold enrichment (6-mer frequency, TF over GST control) | 1.52 fold enrichment (6-mer frequency, TF over GST control)
4 | TGTACG | 1.14 fold enrichment (6-mer frequency, TF over GST control) | 1.2 fold enrichment (6-mer frequency, TF over GST control) | 1.17 fold enrichment (6-mer frequency, TF over GST control) | 1.29 fold enrichment (6-mer frequency, TF over GST control) | 1.09 fold enrichment (6-mer frequency, TF over GST control) | 1.14 fold enrichment (6-mer frequency, TF over GST control) | 1.1 fold enrichment (6-mer frequency, TF over GST control) | 1.18 fold enrichment (6-mer frequency, TF over GST control)
5 | CCAACG | 1.29 fold enrichment (6-mer frequency, TF over GST control) | 1.1 fold enrichment (6-mer frequency, TF over GST control) | 1.08 fold enrichment (6-mer frequency, TF over GST control) | 1.13 fold enrichment (6-mer frequency, TF over GST control) | 1.13 fold enrichment (6-mer frequency, TF over GST control) | 1.1 fold enrichment (6-mer frequency, TF over GST control) | 1.09 fold enrichment (6-mer frequency, TF over GST control) | 1.22 fold enrichment (6-mer frequency, TF over GST control)
6 | AGTACA | 1.06 fold enrichment (6-mer frequency, TF over GST control) | 1.09 fold enrichment (6-mer frequency, TF over GST control) | 1.16 fold enrichment (6-mer frequency, TF over GST control) | 1.31 fold enrichment (6-mer frequency, TF over GST control) | 1.21 fold enrichment (6-mer frequency, TF over GST control) | 1.17 fold enrichment (6-mer frequency, TF over GST control) | 1.2 fold enrichment (6-mer frequency, TF over GST control) | 1.24 fold enrichment (6-mer frequency, TF over GST control)
7 | ATGTAC | 1.19 fold enrichment (6-mer frequency, TF over GST control) | 1.32 fold enrichment (6-mer frequency, TF over GST control) | 1.42 fold enrichment (6-mer frequency, TF over GST control) | 1.67 fold enrichment (6-mer frequency, TF over GST control) | 1.41 fold enrichment (6-mer frequency, TF over GST control) | 1.28 fold enrichment (6-mer frequency, TF over GST control) | 1.19 fold enrichment (6-mer frequency, TF over GST control) | 1.32 fold enrichment (6-mer frequency, TF over GST control)
8 | GAATTC | 1.38 fold enrichment (6-mer frequency, TF over GST control) | 1.41 fold enrichment (6-mer frequency, TF over GST control) | 1.33 fold enrichment (6-mer frequency, TF over GST control) | 1.33 fold enrichment (6-mer frequency, TF over GST control) | 1.32 fold enrichment (6-mer frequency, TF over GST control) | 1.32 fold enrichment (6-mer frequency, TF over GST control) | 1.35 fold enrichment (6-mer frequency, TF over GST control) | 1.2 fold enrichment (6-mer frequency, TF over GST control)

From paper PMC7862700, “An all-to-all approach to the identification of sequence-specific readers for epigenetic DNA modifications on cytosine”
